These results are taken from PubChem BioAssay (EPA / NIEHS).

For orientation: AC50 means the concentration at which the activity in the assay is half-maximal.

Inconclusive results are not listed. Activity calls are given as the source filed them. The calls were made as follows: active = hit-call score of the fitted dose curve at least 0.9, where 1 is the maximum; inconclusive = response in the unintended direction; inactive = score below 0.9.

The assay can be described thus: ACEA_ER_AUC_viability: ACEA Biosciences xCELLigence Real-Time Cell Analysis on Estrogen Receptor Agonism for Viability (AID 2283782).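 Also: continuous compound exposure with impedance area under curve over 80 h; hit means loss of impedance signal meaning reduced cell growth or viability.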 The method, boiled down: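 T47D cells preconditioned in phenol red-free RPMI with charcoal-stripped FBS, then dosed with 8-point 1:4 series from 100 uM (up to 0.5% DMSO). Impedance monitored up to ~80 h; area-under-curve loss versus DMSO taken as viability.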
For the molecule `O=S(=O)(O)c1ccccc1`, the call was inactive.
Regarding `CCC(C)c1nccnc1OC` (stereo not given), the molecule was classed as inactive.
Still for that read-out and setting: for `C=CCOCC(CO)(CO)CO` the value was “inactive”.
For `O=C(CC(=O)C(F)(F)C(F)(F)C(F)(F)F)c1cccs1`, the half-maximal activity concentration (AC50) is 113 µM (active).
With `CCCCCCCCC(C)=O`, the AC50 was 9.92 µM (active).
As for `C/C=C/C(=O)C1=C(C)CCCC1(C)C`, the call was inactive.
With `CCC(=O)O`, the molecule was called inactive.
Turning to `COCN(COC)c1nc(N(COC)COC)nc(N(COC)COC)n1`, the outcome was inactive.
Turning to `O=C(O)c1cccc(C(=O)O)n1`, the call was inactive.
As for `OCCN1CN(CCO)CN(CCO)C1`, the AC50 was 81.8 µM (active).
Consider `O=C1C=CC(=O)N1c1cccc(N2C(=O)C=CC2=O)c1`, for which the half-maximal activity concentration (AC50) was 23.6 µM (active).
For `OCC(F)(F)C(F)(F)C(F)(F)C(F)(F)C(F)(F)C(F)(F)C(F)(F)C(F)(F)C(F)(F)C(F)(F)C(F)(F)F`, the AC50 is 16.6 µM (active).
Consider `O=C(O)C(=O)O`, for which the molecule was classed as inactive.
`C=COC(=O)C(C)(C)CCCCCC`: the AC50 is 19.6 µM (active).
Regarding `O=C(O)CCC(F)(F)C(F)(F)C(F)(F)C(F)(F)C(F)(F)F`, the molecule was called inactive.
`CC(C)CCOCCC(C)C`: the AC50 was 37.5 µM (active).
As for `CC(C)(C)C1CCCCC1O` (stereo not given), the AC50 is 77.7 µM (active).
For the molecule `C=CC(=O)OCCC(F)(F)C(F)(F)C(F)(F)C(F)(F)C(F)(F)C(F)(F)C(F)(F)C(F)(F)F`, the molecule was called inactive.
In the case of `CCOC(OCC)C(=O)c1ccccc1`, the outcome was inactive.
`Oc1cc2ccccc2cc1O`: the AC50 was 40.8 µM (active).
As to `COC(O)c1ccccc1` (stereo not given), the result was inactive.
In the case of `CCCCC(CC)C(=O)OCCOCCOCCOCCOC(=O)C(CC)CCCC` (stereo not given), the molecule was called inactive.
Regarding `Nc1ccn([C@@H]2O[C@H](CO)[C@@H](O)C2O)c(=O)n1` (stereo not given in full), the AC50 is 9.92 µM (active).
Take `Oc1cccc2c(O)cccc12`: the AC50 was 20.2 µM (active).
Turning to `CNNCc1ccc(C(=O)NC(C)C)cc1`, the result was inactive.
For the molecule `C=CC(=O)OCCN(CC)CC`, the outcome was inactive.
As for `COc1cccc(O)c1`, the result was inactive.
As to `CCOC=C(C(=O)OCC)C(=O)OCC`, the call was inactive.
The same measure, in the same setting: for `CCCCN(C)C` the value was “inactive”; for `CCN(CCC#N)c1ccccc1`, “inactive”.
